Results published in PubChem BioAssay AID687001 (Broad Institute, 2013).
Measured potencies and affinities stand elsewhere.

Each compound was assayed against Protein S100-A4 (Homo sapiens) (UniProt P26447) (assay: human S100A4 peptide interaction inhibition curves – biochemical, fluorescence polarization, cherry-picked hits, dose response (AID 687001;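 note: 0% = DMSO neutral control wells and -100% = TFP positive control wells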)). Conditions: FP, S100A4/TAMRA-myosin IIA peptide binding; series mostly up to 11 µM; activity change, negative = inhibition: at the top concentration;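 active = signal-lowering compounds whose fitted half-maximal concentration is at or below twice the top tested dose in every run; inconclusive = runs disagree, flat 30 to 70% inhibition, or poor curve fit; inactive = the rest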.
Protein S100-A4 (Homo sapiens), sequence (P26447 whole entry, looked up): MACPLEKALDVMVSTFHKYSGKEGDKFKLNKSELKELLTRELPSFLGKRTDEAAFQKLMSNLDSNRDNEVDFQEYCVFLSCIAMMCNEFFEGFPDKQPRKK

Activity change, negative = inhibition, inactive:
COC(=O)C(c1ccccc1)C(CC(=O)c1ccccc1)c1ccccc1 (centres undefined) -2.72%
CC(C)OCCCNC(=O)c1ccccc1NC(=O)C1=CSCCO1 -5.74%
CCC(=O)N[C@@H]1CC[C@H](CCNC(=O)Nc2ccc(C(F)(F)F)cc2)O[C@H]1CO -0.182%
Cc1cc(C)c(C(=O)COC(=O)CNC(=O)c2ccccc2C)c(C)c1 -0.1%
O=S(=O)(c1ccc2c(c1)CCCN2)N1CCCC2CCCCC21 (centres undefined) 3.23%
O=C(Nc1ccc(C(F)(F)F)cc1)N[C@H]1C=C[C@@H](CC(=O)N2CCCCC2)O[C@@H]1CO -4.35%
O=C(CN(Cc1ccco1)C(=O)c1cccc(F)c1)Nc1ccccc1C(F)(F)F -0.501%
Cc1ccc(S(=O)(=O)N(C)C[C@@H]2Oc3c(NC(=O)C4CCCCC4)cccc3C(=O)N([C@H](C)CO)C[C@@H]2C)cc1 7.16%
CN1CCN(C(CNC(=O)C(=O)Nc2ccc3c(c2)OCO3)c2ccc(F)cc2)CC1 (centres undefined) -4.66%
CC(=O)Nc1ccc(C=NNc2nnc(NN=Cc3ccc(NC(C)=O)cc3)c3ccccc23)cc1 -2.18%
CS(=O)(=O)Nc1cccc(C2=NN(C(=O)c3ccc(F)cc3)C(c3cccs3)C2)c1 (centres undefined) -0.791%
C[C@H]1CN([C@@H](C)CO)C(=O)c2cc(NC(=O)NC3CCCCC3)ccc2O[C@@H]1CN(C)C(=O)Nc1ccccc1 0.497%
C[C@H](CO)N1C[C@H](C)[C@H](CN(C)CC2CC2)OCc2ccccc2-c2c(n(C)c3ccccc23)C1=O 0.788%
O=C(NCCNC(=O)c1cccc(O)c1)c1cccc(O)c1 -2.43%
CC(=O)Nc1ccc(Nc2nnc(-c3ccc(C)c(S(N)(=O)=O)c3)c3ccccc23)cc1 -7.44%
Cc1ccc(S(=O)(=O)Nc2ccc3c(c2)C(=O)N([C@@H](C)CO)C[C@@H](C)[C@@H](CN(C)S(=O)(=O)c2cn(C)cn2)OCCCC[C@@H](C)O3)cc1 5.52%
COc1cccc(NC(=O)N[C@@H]2C=C[C@@H](CC(=O)N3CCN(C)CC3)O[C@@H]2CO)c1 -4.96%
Cc1ccc(S(=O)(=O)NCCC(=O)NCC(=O)Nc2c(C)cccc2C)cc1C -0.925%
Cc1nc(Nc2cccc(O)c2)c2oc3ccccc3c2n1 -7.88%
Cc1cccc(-n2nc3c(c2NC(=O)c2cc4ccccc4o2)CS(=O)(=O)C3)c1 -2.96%
O=C(Nc1ccccc1F)N[C@H]1CC[C@H](CCNC(=O)C2CCCCC2)O[C@H]1CO 0.987%
O=C(OCc1ccccc1)/C(=C/c1ccccc1Cl)NC(=O)c1ccco1 1.77%
CCOC1=C2[C@H](c3ccccc3)N(S(=O)(=O)c3ccc(C)cc3)C(C(C)(C)C)[C@H]2C(C#N)(C#N)C(C#N)(C#N)C1 (some centres undefined) 2.74%
CCOC(=O)N1CCN(C(=O)COc2ccc3oc4c(c3c2)CCCC4)CC1 0.733%
C=CCSc1n[nH]c(-c2cccs2)n1 -1.92%
Nn1c(SCc2ccccc2F)nnc1-c1cccnc1 -0.717%
N#Cc1cccc(-c2ccc3c(c2)[C@@H]2[C@@H](CCN2C(=O)c2ccncc2)[C@@H](CO)N3)c1 16.9%
Cc1cc(C(=O)N/N=C/c2ccccn2)c2ccccc2n1 -6.09%
O=C(c1ccncc1)N1C[C@@H]2[C@H](c3ccccc31)[C@@H](CO)N2C(=O)CN1CCOCC1 0.53%
C[C@@H]1CN([C@@H](C)CO)C(=O)c2cccc(NC(=O)C3CC3)c2O[C@@H]1CN(C)S(C)(=O)=O 0.87%
COc1cc(Cl)ccc1OCc1cc(C(=O)N2CCCCCCC2)no1 0.083%
CC(C)(O)C#Cc1ccc([C@H]2[C@H](CO)N3CCCCN(C(=O)c4ccc(F)cc4)C[C@@H]23)cc1 16.9%
COc1ccccc1CN1CCNC(=O)C1CC(=O)NCCCN1CCOCC1 (centres undefined) -11.5%
COCC(=O)N[C@H]1C=C[C@@H](CC(=O)OC)O[C@@H]1CO -0.487%
Cn1cc(SCC(=O)NC2CCCC2)c2ccccc21 -2.12%
COc1ccc(C2/C=C\CN(S(=O)(=O)c3cccc4cccnc34)CC(=O)N2Cc2ccc(F)cc2)cc1 (centres undefined) -1.77%
C/C=C/c1ccc(C2[C@H]3CNC[C@@H]2N3S(=O)(=O)c2ccccc2C)cc1 (some centres undefined) 29.6%
O=C(CSc1ccc([N+](=O)[O-])cn1)Nc1ccc2c(c1)OCO2 -0.303%
C[C@@H]1CN([C@H](C)CO)C(=O)Cc2cc(NS(=O)(=O)c3ccccc3)ccc2O[C@@H]1CN(C)Cc1ccccc1 1.23%
